Source: PubChem BioAssay
“And” between values parts separate entries of the source, which are not always exact repeats. Identical values can stand only once. The source made the active and inactive calls.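 The calls were made as follows, unless noted: active = normalized viability below 100% at a tested concentration; inactive = the rest.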

How the values were obtained:
[1] = stimulators of nuclear beta-catenin in C2C12, primary screen, imaging, WNT3A-conditioned medium, mouse C2C12, NPC library (AID 1117326; in the data active = nuclear beta-catenin stimulation mostly above about 4.2%, no sharp cut-off; inactive = mostly below about 10%); details: stronger effect = higher value
[2] = stimulators of insulin release from INS-1E, primary screen, cell-based, 5 mM glucose, NPC library (AID 1117329;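 active = compound raises insulin release from rat beta cells at 5 mM glucose, no numeric limit stated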); details: rat INS-1E insulin secretion, at 10 µM, stronger effect = higher value
[3] = growth inhibition of GSK3B-pretreated HCT116 cells – cell-based, CellTiter-Glo, 0.2 to 20 µM (AID 1117336;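 active = compounds lowering colon cancer cell viability after pretreatment blocking the GSK3B kinase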); details: HCT116 viability after GSK3B inhibitor, at 20 µM, stronger effect = higher value
[4] = inhibition of endothelial tube formation, primary screen, imaging, VEGF stimulated, CD31 staining, tube area, NPC library (AID 1117340;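 active = compound that reduces growth-factor-driven endothelial tube area in a mixed cell culture, no cutoff stated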); details: VEGF-stimulated ADSC/ECFC co-culture, at 10 µM, stronger effect = higher value
[5] = glucagon-like peptide 1 release enhancers, primary assay, NCI-H716 cell line, NPC library (AID 1117341;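 active = compound raises GLP1 secretion from the human gut endocrine cells, with no numeric limit stated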); details: NCI-H716 cells, at 10 µM, stronger effect = higher value
[6] = HCT116 colon cancer cell growth inhibition, primary screen, CellTiter-Glo luminescence, NPC library (AID 1117342;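 active = compounds that lower survival of HCT116 colon cancer cells in the luminescence readout, no numeric limit stated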); details: at 20 µM (top of the series)
[7] = CellTiter-Glo luminescent readout of SW480 viability loss, NPC library primary (AID 1117343;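 active = compounds that lower viability of the colon cancer cells in the luminescence readout, with no numeric limit stated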); details: CellTiter-Glo luminescence; at 20 µM (top of the series)
[8] = decreased DLD-1 cellular survival, CellTiter-Glo luminescent readout, NPC compound collection, primary HTS (AID 1117346;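 active = compounds that lower survival of DLD-1 colon cancer cells in the luminescence readout, no cutoff given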); details: DLD-1 viability, CellTiter-Glo luminescence; at 20 µM (top of the series)
[9] = target: 6-phosphogluconate dehydrogenase, decarboxylating (Homo sapiens) (UniProt P52209); assay: 6PGD enzyme inhibitors, primary screen, biochemical, human, recombinant enzyme, NADPH absorbance (AID 1159550;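 active = at least 20% inhibition of 6-phosphogluconate dehydrogenase activity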); details: recombinant 6PGD, NADPH absorbance 341 nm; at 10 µM; stronger effect = higher value
Chain of 6-phosphogluconate dehydrogenase, decarboxylating (Homo sapiens) (P52209 whole entry, looked up): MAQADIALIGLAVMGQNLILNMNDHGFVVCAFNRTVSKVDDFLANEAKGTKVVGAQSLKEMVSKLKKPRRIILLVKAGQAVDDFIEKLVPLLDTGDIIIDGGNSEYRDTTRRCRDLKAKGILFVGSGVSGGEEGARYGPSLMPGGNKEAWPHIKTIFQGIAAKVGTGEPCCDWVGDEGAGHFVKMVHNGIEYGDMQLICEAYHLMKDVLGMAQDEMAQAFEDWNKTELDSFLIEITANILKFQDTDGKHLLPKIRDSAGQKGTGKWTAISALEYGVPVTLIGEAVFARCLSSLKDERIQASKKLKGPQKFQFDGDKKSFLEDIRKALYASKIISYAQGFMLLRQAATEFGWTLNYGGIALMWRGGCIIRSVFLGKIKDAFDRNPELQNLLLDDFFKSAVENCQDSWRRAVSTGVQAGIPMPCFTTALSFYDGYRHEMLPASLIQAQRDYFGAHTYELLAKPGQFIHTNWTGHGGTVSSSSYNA

[10] = modulation of C. elegans fzo-1 (AID 1259413; call rule not given here;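 also: fzo-1 mutant C. elegans worms in liquid wells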); details: C. elegans fzo-1 modulator screen, mean read-out; stronger effect = higher value
[11] = differential killing of epithelial or mesenchymal cells, primary screen, imaging, PC-3E GFP, TEM4-18 mCherry, co-culture (AID 1345086;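 active = compounds killing one labelled cell type while sparing the other, by normalised counts and ratio limits, not self-fluorescent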;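 also: cells exposed to compound for 72 h before imaging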;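 as to red/green cell ratio (normalised): normalised mesenchymal count divided by normalised epithelial count so high means epithelial killing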); details: imaging cell counts, at 1 µM
[12] = survival rescue of mitochondrial mutant cells in low glucose, primary screen, MELAS cybrids, Rieske KO mouse fibroblasts, CellTiter-Glo (AID 1508586;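 active = mean z-score across replicates of 1.96 or higher in either the MELAS or the Rieske mutant cell line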;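 also: z relative to plate mean and SD of compound and empty wells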)
[13] = ovarian cancer cell viability with rucaparib, profiling panel, oncology-focused library, rucaparib conditional (AID 1508598); details: patient-derived ovarian cancer cells, CellTiter-Glo viability, 144 h, stronger effect = lower value
[14] = target: NAD(+) hydrolase SARM1 (Homo sapiens) (UniProt Q6SZW1); assay: SARM1 TIR NADase inhibitors, cell lysate, NAD-Glo luminescence (AID 1508614;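 active = compound whose remaining NAD level is above about 45 nM, limit read from the data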;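 also: higher remaining NAD means stronger inhibition of SARM1 NADase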); details: SAM-TIR HEK293T lysate NADase, at 1 µM, stronger effect = higher value
Chain of NAD(+) hydrolase SARM1 (Homo sapiens) (Q6SZW1 whole entry, looked up, the tested form may be a part): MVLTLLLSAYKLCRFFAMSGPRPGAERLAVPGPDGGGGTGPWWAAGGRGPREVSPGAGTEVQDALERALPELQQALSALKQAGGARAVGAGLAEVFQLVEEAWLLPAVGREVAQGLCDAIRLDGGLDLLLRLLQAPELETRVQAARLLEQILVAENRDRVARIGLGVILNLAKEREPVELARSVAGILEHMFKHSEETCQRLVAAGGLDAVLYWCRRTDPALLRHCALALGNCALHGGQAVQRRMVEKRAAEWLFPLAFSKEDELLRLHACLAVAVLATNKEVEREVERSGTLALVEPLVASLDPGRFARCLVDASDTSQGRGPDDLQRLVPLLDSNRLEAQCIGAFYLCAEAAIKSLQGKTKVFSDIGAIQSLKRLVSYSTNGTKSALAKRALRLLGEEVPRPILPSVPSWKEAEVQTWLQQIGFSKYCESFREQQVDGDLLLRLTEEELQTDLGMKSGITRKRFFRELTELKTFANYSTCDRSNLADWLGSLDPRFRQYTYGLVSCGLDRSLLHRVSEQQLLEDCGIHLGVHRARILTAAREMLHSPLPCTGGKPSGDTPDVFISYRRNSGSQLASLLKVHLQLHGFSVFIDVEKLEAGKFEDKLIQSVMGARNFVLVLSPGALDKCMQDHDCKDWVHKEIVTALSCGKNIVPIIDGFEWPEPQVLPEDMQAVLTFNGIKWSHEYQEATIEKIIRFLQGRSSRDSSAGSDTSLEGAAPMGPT

[15] = target: Mitogen-activated protein kinase 7 (Homo sapiens) (UniProt Q13164); assay: ERK5 transactivation activators in reporter cells, primary screen, cell-based, HTS (AID 1508626;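 active = luciferase signal above three times the same-plate solvent-only control wells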;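 also: luciferase driven by Gal4-ERK5 fusion binding five Gal4 sites before minimal TATA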); details: HeLa Gal4-ERK5 transactivation, 18 h, at 5 µM, stronger effect = higher value
Chain of Mitogen-activated protein kinase 7 (Homo sapiens) (Q13164 whole entry, looked up, the tested form may be a part): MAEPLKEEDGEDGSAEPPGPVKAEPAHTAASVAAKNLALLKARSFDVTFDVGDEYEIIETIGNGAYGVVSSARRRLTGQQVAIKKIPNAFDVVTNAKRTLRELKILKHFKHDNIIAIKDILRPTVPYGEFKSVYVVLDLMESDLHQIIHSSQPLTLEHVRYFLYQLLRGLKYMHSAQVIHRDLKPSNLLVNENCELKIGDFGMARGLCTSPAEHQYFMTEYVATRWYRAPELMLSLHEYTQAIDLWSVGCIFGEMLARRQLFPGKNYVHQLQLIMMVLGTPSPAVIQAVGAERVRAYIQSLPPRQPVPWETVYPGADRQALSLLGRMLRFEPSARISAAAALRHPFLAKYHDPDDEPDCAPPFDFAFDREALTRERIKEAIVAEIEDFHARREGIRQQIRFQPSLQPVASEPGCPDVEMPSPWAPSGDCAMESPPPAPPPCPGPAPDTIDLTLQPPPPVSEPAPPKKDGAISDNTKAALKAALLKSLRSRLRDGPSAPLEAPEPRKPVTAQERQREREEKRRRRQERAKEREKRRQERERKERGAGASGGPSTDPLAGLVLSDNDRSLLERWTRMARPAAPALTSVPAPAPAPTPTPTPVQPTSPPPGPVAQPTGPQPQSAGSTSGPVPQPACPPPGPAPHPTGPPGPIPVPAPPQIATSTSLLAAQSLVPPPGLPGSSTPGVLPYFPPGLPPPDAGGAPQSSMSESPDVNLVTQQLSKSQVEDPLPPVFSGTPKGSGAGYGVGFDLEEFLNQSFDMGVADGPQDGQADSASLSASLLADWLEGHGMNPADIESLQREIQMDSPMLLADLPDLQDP

F380Y = assay: modulators of BK channel variants, profiling panel, selectivity assay, cell-based, U2OS BacMam, thallium flux, beta subunits (AID 1259406;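 active = thallium flux through the channel raised or lowered by more than 3 SD from vehicle-only wells, actives on both sides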;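 also: initial slope of Thallos dye fluorescence rise after thallium is added; log ratio against the mean of 0.3% DMSO vehicle wells on the same plate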); details: at 30 µM
F380Y/beta1 = assay: as above; details: at 30 µM
F380Y/beta2Delta = assay: as above; details: at 30 µM

CN(CCOc1ccc(CC2SC(=O)NC2=O)cc1)c1ccccn1 (stereo not drawn)
1.63: normalised cell number ([11]; measured here: epithelial PC-3E GFP cell survival)
active: viability ([13]; at 0.000305 µM, OCI-P5x cells, with rucaparib 20 µM, 100% = cells with rucaparib alone) 91.6% | viability ([13]; at 0.000305 µM, OCI-P5x cells, without rucaparib) 99.1% | viability ([13]; at 0.00488 µM, OCI-P5x cells, with rucaparib 20 µM, 100% = cells with rucaparib alone) 96.3% | log fold change Tl+ flux (F380Y/beta1) 0.17 and 0.199
0.1%: nuclear beta-catenin stimulation ([1]; stimulation, at 2 µM)
0.76 and -1.4: z-score ([12]; Rieske KO mouse fibroblast survival, CellTiter-Glo 72 h)
inactive: nuclear beta-catenin stimulation ([1]; at 10 µM) 4.7% | insulin secretion stimulation [2] -0.5% | viability decrease [3] -166% | tube area decrease [4] -11.1% | GLP1 secretion stimulation [5] -2.5% | inhibition of viability [6] -4.27% | viability decrease (inhibition) [7] 17.9% | viability decrease (inhibition) [8] -28.4% | inhibition [9] -0.784% | mean signal [10] 290 | red/green cell ratio (normalised) ([11]; actives lie on both sides, counts scaled to control wells, 1 = unselective) 0.92 | z-score ([12]; MELAS cybrid survival, CellTiter-Glo 48 h, stronger effect = higher value) -0.369 and -0.527 | viability ([13]; at 0.000305 µM, OCI-C5x cells, with rucaparib 10 µM, 100% = cells with rucaparib alone) 112% | viability ([13]; at 0.000305 µM, OCI-C5x cells, without rucaparib) 124% | viability ([13]; at 0.00122 µM, OCI-C5x cells, with rucaparib 10 µM, 100% = cells with rucaparib alone) 116% | viability ([13]; at 0.00122 µM, OCI-C5x cells, without rucaparib) 133% | viability ([13]; at 0.00122 µM, OCI-P5x cells, with rucaparib 20 µM, 100% = cells with rucaparib alone) 104% | viability ([13]; at 0.00122 µM, OCI-P5x cells, without rucaparib) 108% | viability ([13]; at 0.00488 µM, OCI-C5x cells, with rucaparib 10 µM, 100% = cells with rucaparib alone) 123% | viability ([13]; at 0.00488 µM, OCI-C5x cells, without rucaparib) 129% | viability ([13]; at 0.00488 µM, OCI-P5x cells, without rucaparib) 106% | viability ([13]; at 0.0195 µM, OCI-C5x cells, with rucaparib 10 µM, 100% = cells with rucaparib alone) 114% | viability ([13]; at 0.0195 µM, OCI-C5x cells, without rucaparib) 137% | viability ([13]; at 0.0195 µM, OCI-P5x cells, with rucaparib 20 µM, 100% = cells with rucaparib alone) 108% | viability ([13]; at 0.0195 µM, OCI-P5x cells, without rucaparib) 116% | viability ([13]; at 0.0781 µM, OCI-C5x cells, with rucaparib 10 µM, 100% = cells with rucaparib alone) 106% | viability ([13]; at 0.0781 µM, OCI-C5x cells, without rucaparib) 128% | viability ([13]; at 0.0781 µM, OCI-P5x cells, with rucaparib 20 µM, 100% = cells with rucaparib alone) 103% | viability ([13]; at 0.0781 µM, OCI-P5x cells, without rucaparib) 113% | viability ([13]; at 0.313 µM, OCI-C5x cells, with rucaparib 10 µM, 100% = cells with rucaparib alone) 110% | viability ([13]; at 0.313 µM, OCI-C5x cells, without rucaparib) 148% | viability ([13]; at 0.313 µM, OCI-P5x cells, with rucaparib 20 µM, 100% = cells with rucaparib alone) 106% | viability ([13]; at 0.313 µM, OCI-P5x cells, without rucaparib) 119% | viability ([13]; at 1.25 µM, OCI-C5x cells, with rucaparib 10 µM, 100% = cells with rucaparib alone) 107% | viability ([13]; at 1.25 µM, OCI-C5x cells, without rucaparib) 131% | viability ([13]; at 1.25 µM, OCI-P5x cells, with rucaparib 20 µM, 100% = cells with rucaparib alone) 101% | viability ([13]; at 1.25 µM, OCI-P5x cells, without rucaparib) 115% | viability ([13]; at 5 µM, OCI-C5x cells, with rucaparib 10 µM, 100% = cells with rucaparib alone) 106% | viability ([13]; at 5 µM, OCI-C5x cells, without rucaparib) 133% | viability ([13]; at 5 µM, OCI-P5x cells, with rucaparib 20 µM, 100% = cells with rucaparib alone) 103% | viability ([13]; at 5 µM, OCI-P5x cells, without rucaparib) 116% | remaining NAD [14] 10 nM | luciferase signal [15] 72 AU | log fold change Tl+ flux (F380Y) -0.00159 and 0.0548 | log fold change Tl+ flux (F380Y/beta2Delta) -0.0425 and 0.0999
1.5: normalised cell number ([11]; measured here: mesenchymal TEM4-18 mCherry cell survival)
